High-throughput results (PubChem)
Shown are actives, neighbours in structure and some others; about 8.8% of the full set was active somewhere.
HT1080-NT tox: kills 2HG-producing HT-1080-NT fibrosarcoma cells | HT-1080-NT fibrosarcoma viability, CellTiter-Glo ATP luminescence, 48 h | Potency, µM (top dose mostly 46.1 µM), for the others: at the highest dose activity, negative = less viability, hits mostly cytotoxic | hit rate 1.6% among 360,000;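 further: NT is the 2HG producing partner of a matched IDH1 knockdown line; potency means the concentration at half of the fitted maximal effect; 0% = DMSO-treated cells and -100% = media-only wells without cells; nearly all actives have a fitted effect of over 55% in size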
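Luminescent CellTiter-Glo readout after 48 hours of compound exposure at 37 degrees C defined viability of HT-1080-NT cells. Activity was normalized to DMSO wells and cell-free media wells; concentration-response curves were fitted and assigned curve classes.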
HT1080 IDH1KD tx: HT-1080 IDH1 knockdown cell toxicity (counter line); HT-1080 IDH1 knockdown viability, ATP luminescence, 48 h; Potency, µM (top dose mostly 46.1 µM), for inactives: at the highest dose activity, negative = toxicity, usual class: cytotoxic; hit rate 2% among 360,000; AID 686971;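 further: potency means the concentration at half of the fitted maximal effect; 0% = DMSO wells and -100% = cell-free medium wells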
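CellTiter-Glo luminescence after 48 h compound exposure at 37 degrees C of IDH1-knockdown HT-1080 cells in 5% FBS RPMI. %Activity scaled between DMSO wells and cell-free media wells, with curves fitted and assigned curve classes.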
IL-1B inflam inh: inflammasome signaling inhibition, IL-1 beta readout | AID 743279 | activity change, % at 57.5 µM | hit rate 4.7% among 360,000 | THP-1 LPS/ATP IL-1B secretion, AlphaLISA, 16 h; stronger effect = lower value; in the data active means activity change below about -50%; inconclusive means mostly about -30% to -49%
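Secreted IL-1B measured by AlphaLISA bead assay after 16 h compound exposure of THP-1 cells; compounds (final up to 57.5 uM) added 1 h before LPS (250 ng/mL) and ATP (1.25 mM) stimulation; lower signal means less secretion.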
KB-3-1 tox: KB-3-1 parental cell cytotoxicity | KB-3-1 viability, CellTiter-Glo ATP luminescence, 72 h | Potency, µM (doses to about 46.1 µM), hits mostly cytotoxic | hit rate 1.4% among 400,000 | AID 1347075; further: potency means the concentration at half of the fitted maximal effect; nearly all actives have a fitted effect of over 60% in size
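KB-3-1 cells, DMEM (no phenol red) + 10% FBS; compound by pin transfer, 72 h, 37 °C. Readout: CellTiter-Glo luminescence after 10 min. Data normalized, curve-fitted.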
KB-V1 MDR tox: KB-V1 MDR subline cytotoxicity; KB-V1 MDR cells viability, CellTiter-Glo, 72 h; Potency, µM (doses to about 46.1 µM), most hits filed as cytotoxic; hit rate 3.4% among 400,000; AID 1347076; further: potency means the concentration at half of the fitted maximal effect; nearly all actives have a fitted effect of over 60% in size
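In this primary screen, KB-V1 cells overexpressing P-gp are incubated with library compounds (lowest to highest concentration) for 72 h at 37 degrees C before a luminescent ATP viability read.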
An asterisk follows results filed as active. Unless noted, the call rests on the fitted dose curve; in most records, active means well fitted curve in the direction sought with a large enough effect; inconclusive means small, poorly fitted or top-dose-only effect, or another doubt; inactive means no such curve, though single readings can be large; an effect the other way counts as inactive or inconclusive. Unless noted, on the % scale 0 is the no-effect control and ±100 the full control effect.

For O=C(Oc1ccccc1C(=O)Nc1ccccc1)c1ccccc1Br the results were HT1080-NT tox inconclusive, HT1080 IDH1KD tx 7.3µM*, IL-1B inflam inh inconclusive, KB-3-1 tox 12µM* and KB-V1 MDR tox 16µM*.
For O=C(NCCN1CCOCC1)C(=O)NCC1OCCN1S(=O)(=O)c1ccccc1 (configuration not stated) the results were HT1080-NT tox 13%, HT1080 IDH1KD tx 7%, IL-1B inflam inh 30, KB-3-1 tox inactive and KB-V1 MDR tox inconclusive.
`COc1ccc(-c2nn(CC(=O)NCCc3ccccc3)c(=S)n2C)cc1` gave HT1080-NT tox -9%, HT1080 IDH1KD tx -26%, IL-1B inflam inh -4, KB-3-1 tox inconclusive and KB-V1 MDR tox 16µM*.
Screening COc1ccc2nc(-c3ccccc3)nc(SC)c2c1 returned HT1080-NT tox -1%, HT1080 IDH1KD tx -5%, IL-1B inflam inh 42, KB-3-1 tox inactive and KB-V1 MDR tox inactive.
`CCOC(CNc1ncnc2sc(-c3ccccc3)cc12)OCC` gave HT1080-NT tox -3%, HT1080 IDH1KD tx -2%, IL-1B inflam inh 0, KB-3-1 tox inactive and KB-V1 MDR tox inactive.
Fc1ccc(C2=CSC3=NCCN23)cc1 was read as HT1080-NT tox 12%, HT1080 IDH1KD tx 15%, IL-1B inflam inh 16, KB-3-1 tox inactive and KB-V1 MDR tox inactive.
`O=C(c1cccc(-c2ccccc2)c1)N1CC[C@@H](N2CCC(O)CC2)[C@H](O)C1` gave HT1080-NT tox -10%, HT1080 IDH1KD tx 7%, IL-1B inflam inh -12, KB-3-1 tox inactive and KB-V1 MDR tox inactive.
COc1ccc(/C=N/NC(=O)CCC(=O)Nc2ccc(Br)cc2)c(OC)c1 was read as HT1080-NT tox inconclusive, HT1080 IDH1KD tx inconclusive, IL-1B inflam inh -75*, KB-3-1 tox inactive and KB-V1 MDR tox inactive.
COc1ccc(C(=O)/C=C/c2cc(OC)c(O)c(OC)c2)c(F)c1 was read as HT1080-NT tox inconclusive, HT1080 IDH1KD tx inconclusive, IL-1B inflam inh -100*, KB-3-1 tox inconclusive and KB-V1 MDR tox inconclusive.
`CS(=O)(=O)N1CCN(C(=O)c2csc3ccccc23)CC1` gave HT1080-NT tox 5%, HT1080 IDH1KD tx 9%, IL-1B inflam inh 24, KB-3-1 tox inactive and KB-V1 MDR tox inactive.
CCNC(=O)C1(C)CCCN(Cc2cccc(Oc3ccccc3)c2)C1 (configuration not stated) was read as HT1080-NT tox 9%, HT1080 IDH1KD tx -4%, IL-1B inflam inh 6, KB-3-1 tox inactive and KB-V1 MDR tox inactive.
`Cc1ccc(CSCCNS(=O)(=O)c2ccccc2)cc1` gave HT1080-NT tox -5%, HT1080 IDH1KD tx -3%, IL-1B inflam inh 0, KB-3-1 tox inactive and KB-V1 MDR tox inconclusive.
Screening O=S(c1ccc2ccccc2c1)c1cnns1 (configuration not stated) returned HT1080-NT tox inconclusive, HT1080 IDH1KD tx inconclusive, IL-1B inflam inh -111*, KB-3-1 tox inactive and KB-V1 MDR tox inconclusive.
`Cc1ccc(S(=O)(=O)c2nnn3c2nc(N2CCN(c4ccc(F)cc4)CC2)c2cc(Cl)ccc23)cc1C` gave KB-3-1 tox inactive and KB-V1 MDR tox inactive.
For Cc1cccc(OCCC(=O)Nc2ccc(C)c(S(=O)(=O)N3CCOCC3)c2)c1 the results were HT1080-NT tox 1%, HT1080 IDH1KD tx -16%, IL-1B inflam inh -15, KB-3-1 tox inconclusive and KB-V1 MDR tox inactive.
`O=C(/C=C/c1ccc2ccccc2n1)N1CCN(S(=O)(=O)c2ccc(F)cc2)CC1` gave HT1080-NT tox -23%, HT1080 IDH1KD tx inconclusive, IL-1B inflam inh -89*, KB-3-1 tox inconclusive and KB-V1 MDR tox inconclusive.
CN(NC(=O)c1ccc(Cl)cc1)c1nc(-c2ccccc2)nnc1C(F)(F)F was read as HT1080-NT tox -14%, HT1080 IDH1KD tx -15%, IL-1B inflam inh 5, KB-3-1 tox inconclusive and KB-V1 MDR tox 15µM*.
`Cc1cc2ncn(-c3ncnc4scc(-c5ccccc5)c34)c2cc1C` gave HT1080-NT tox -7%, HT1080 IDH1KD tx 0%, IL-1B inflam inh -6, KB-3-1 tox inactive and KB-V1 MDR tox 4.1µM*.
Screening NNc1nc2c(Cl)c(Cl)ccc2s1 returned HT1080-NT tox -14%, HT1080 IDH1KD tx -26%, IL-1B inflam inh -60*, KB-3-1 tox inactive and KB-V1 MDR tox inactive.
O=C(Nc1ccccn1)c1ccc(-c2ccccc2)cc1 was read as HT1080-NT tox inconclusive, HT1080 IDH1KD tx inconclusive, IL-1B inflam inh -59*, KB-3-1 tox inactive and KB-V1 MDR tox inactive.
`COc1ccc(C(=O)N/N=C/c2ccc(OC)c(COc3c(F)c(F)cc(F)c3F)c2)cc1` gave HT1080-NT tox -9%, HT1080 IDH1KD tx -23%, IL-1B inflam inh 54, KB-3-1 tox inactive and KB-V1 MDR tox inactive.
For Cc1ccc(NC(=O)c2c(C)oc3ccc(O)c(CN4CCN(Cc5ccccc5)CC4)c23)cc1 the results were KB-3-1 tox inactive and KB-V1 MDR tox inactive.
`CCOC(=O)c1ccc(N/C(=N\S(=O)(=O)c2ccc(F)cc2F)c2ccccc2)cc1` gave HT1080-NT tox 1%, HT1080 IDH1KD tx -1%, IL-1B inflam inh -5, KB-3-1 tox inactive and KB-V1 MDR tox inactive.
Screening Cn1cc([N+](=O)[O-])c(C(=O)Nc2cc(Oc3cccnc3)cc([N+](=O)[O-])c2)n1 returned HT1080-NT tox 21µM*, HT1080 IDH1KD tx 18µM*, IL-1B inflam inh -96*, KB-3-1 tox inconclusive and KB-V1 MDR tox inconclusive.
For CCOC(=O)C1CCCN(S(=O)(=O)c2cnc(Cl)c(Br)c2)C1 (configuration not stated) the results were HT1080-NT tox -1%, HT1080 IDH1KD tx 0%, IL-1B inflam inh -8, KB-3-1 tox inactive and KB-V1 MDR tox inconclusive.
CC(C)OC(=O)c1nnn(-c2nonc2N)c1CN1CCc2ccccc2C1 was read as HT1080-NT tox 8%, HT1080 IDH1KD tx 14%, IL-1B inflam inh 2, KB-3-1 tox inactive and KB-V1 MDR tox 6.5µM*.
`COc1ccc(N2CCc3c(C)nc4c(OC)cccc4c32)cc1` gave HT1080-NT tox 3.7µM*, HT1080 IDH1KD tx 3.3µM*, IL-1B inflam inh -96*, KB-3-1 tox 4.6µM* and KB-V1 MDR tox inconclusive.
Oc1ccc(Br)cc1/C=N/N1CCCCC1 was read as HT1080-NT tox 8%, HT1080 IDH1KD tx 8%, IL-1B inflam inh -14, KB-3-1 tox inactive and KB-V1 MDR tox inactive.
